This note sets out measurements from PubChem BioAssay (NCATS).

Molecules are shown by their SMILES. Records with an inconclusive call do not appear. Unmarked numbers belong to inactive results. The source made the active and inactive calls. Calls come from the whole dose curve; as a rule, active = well fitted cell-killing curve with a large enough effect; inconclusive = small, poorly fitted or top-dose-only effect, or effect the other way; inactive = no such curve, though single readings can be large or run the other way. Residues, ends and D or L forms follow the SMILES beside them. *: point of attachment. Cbz = O=C(OCc1ccccc1)*
Potency is the fitted concentration of half-maximal effect.

A short description of the assay: Quantitative High-Throughput drug screen in 47 multiple myeloma cell lines against the NCATS MIPE library collection: OCIMY1_PLB cell viability assay (AID 1918979). Note: nearly all actives have a fitted effect of over 35% in size. The note with it: OCI-MY1 myeloma viability, CellTiter-Glo ATP, 48 h; series mostly up to 45.8 µM; viability: at the top concentration. The text has this:
PI: Beverly A. Mock Ph.D.
Laboratory of Cancer Biology and Genetics,
Center for Cancer Research, National Cancer Institute,
National Institute of Health, Bethesda, Maryland
Drug resistance and disease progression are common in multiple myeloma (MM) patients, underscoring the need for new therapeutic combinations. […] We hypothesized that effective combinations would reduce MYC expression and enhance p16 activity. […] These preclinical data identify potentially useful drug combinations for evaluation in drug-resistant MM and reveal potential mechanisms of combined drug sensitivity.
Described herein is the primary MIPE qHTS used to cherrypick compounds. Validated compounds were then further tested for potential synergistic activiy.
[1] Peat TJ, Gaikwad SM, Dubois W, Gyabaah-Kessie N, Zhang S, Gorjifard S, Phyo Z, Andres M, Hughitt VK, Simpson RM, Miller MA, Girvin AT, Taylor A, Williams D, D'Antonio N, Zhang Y, Rajagopalan A, Flietner E, Wilson K, Zhang X, Shinn P, Klumpp-Thomas C, McKnight C, Itkin Z, Chen L, Kazandijian D, Zhang J, Michalowski AM, Simmons JK, Keats J, Thomas CJ, Mock BA. Drug combinations identified by high-throughput screening promote cell cycle transition and upregulate Smad pathways in myeloma. Cancer Lett. 2023 Aug 1;568:216284. doi: 10.1016/j.canlet.2023.216284. Epub 2023 Jun 24. PMID: 37356470; PMCID: PMC10408729.
SEQUENCE No. (e.g., 1, 2, 3, etc.); […] (e.g., Cells, Incubation, Reagent, etc.); VALUE and DESCRIPTION.
1; Cells; 5 uL; white, solid bottom 1536-well Greiner assay plate.
2; Compounds; 23 nL; Kalypsis pin tool (Wako USA) equipped with a 1536-well pin head to transfer to the assay plates.
3; Incubation; 48 hours; 37C incubation.
4; Reagent;5uL; CellTiter Glo (Promega).
5; Detector; 425V; Luminescence; Viewlux PerkinElmer.
NOTES (numbers refer to Sequence numbers above)
1. The cell-based screening methods employed in this study were like those previously published. Briefly, the corresponding myeloma cell lines were screened in 1,536-well plates with 500 cells, 5-uL per well for inhibition of cell viability (assessed by measuring ATP levels with CellTiterGlo).
2. NCATS MIPE 4.0 library of approved and investigational drugs were added using the Kalypsis pin tool. Wells treated with DMSO only for 100% viability and media only for 0% viability were used as controls.
3. The assay plates were covered and incubated for 48 hours in a 37C, 5% CO2 incubator with controlled humidity.
4. After 48 hours, CellTilter-GloTM luminescent substrate mix (Promega) reagent was added to the assay plate and plates we incubated for 5 min at room temperature.
5. Signal was measured as median relative luminescence units on a ViewLux (PerkinElmer) multiplate reader.
[1] Heske CM, Davis MI, Baumgart JT, Wilson K, Gormally MV, Chen L, Zhang X, Ceribelli M, Duveau DY, Guha R, Ferrer M, Arnaldez FI, Ji J, Tran HL, Zhang Y, Mendoza A, Helman LJ, Thomas CJ. Matrix Screen Identifies Synergistic Combination of PARP Inhibitors and Nicotinamide Phosphoribosyltransferase (NAMPT) Inhibitors in Ewing Sarcoma. Clin Cancer Res. 2017 Dec 1;23(23):7301-7311. doi: 10.1158/1078-0432.CCR-17-1121. Epub 2017 Sep 12. PMID: 28899971; PMCID: PMC6636827.
`N#CC(=Cc1ccc(O)c(O)c1)C(=O)NCc1ccccc1`: the “viability” value was 90.4%. The same measure, in the same setting: for `c1cc(N[C@@H]2CCNC2)nc(-c2cnc3ccc(-c4cn[nH]c4)cn23)c1` the value was 94.1%; for `CC1=C(C(=O)Nc2cc3cn[nH]c3cc2F)C(c2ccc(Cl)cc2F)N=C(c2ccnc(Cl)c2)N1` (stereo not given), 76.5%. As for `O=C1NCCc2[nH]c(-c3ccncc3)cc21`, the Potency is 5.9 µM (active).

As for `CC(N[C@H]1CCCC[C@H]1NC(=O)c1ccc(Cl)cc1)c1cccc2ccccc12` (stereo not given in full), the “viability” value is 122%. For the molecule `CC(C)[C@H](CO)Nc1nc(Nc2cccc(Cl)c2)c2ncn(C(C)C)c2n1`, the Potency is 23.5 µM (active). Regarding `COc1ccc2cc([S+]([O-])Cc3ncc(C)c(OC)c3C)nc2c1`, the “viability” value is 118%. `CC(O)(C#Cc1ccc2c(c1)N(c1nc(N)ncc1Cl)CC2)c1nccs1` (stereo not given): the Potency was 14.8 µM (active). For `C[C@H](NC(=O)Cc1cc(F)cc(F)c1)C(=O)N[C@H](C(=O)OC(C)(C)C)c1ccccc1`, the “viability” value is 91.2%. On the same count and under the same terms, for `CC(=O)N[C@@H]1[C@H](O[C@@H]2c3ccc(c(Cl)c3)Oc3cc4cc(c3O[C@H]3O[C@H](CO)[C@@H](O)[C@H](O)[C@H]3NC(=O)CCCCCCCC(C)C)Oc3ccc(cc3Cl)C[C@H]3NC(=O)[C@H](N)c5ccc(O)c(c5)Oc5cc(O)cc(c5)[C@H](NC3=O)C(=O)N[C@H]4C(=O)N[C@H]3C(=O)N[C@@H]2C(=O)N[C@@H](C(=O)O)c2cc(O)cc(O[C@H]4O[C@H](CO)[C@@H](O)[C@H](O)[C@H]4O)c2-c2cc3ccc2O)O[C@H](CO)[C@@H](O)[C@@H]1O` the value was 130%; for `OC[C@H]1OC(O)C[C@@H](O)[C@H]1O` (stereo not given in full), 97.3%. Turning to `Cc1ncc(-c2ccnc(Nc3ccc(S(C)(=O)=O)cc3)n2)n1C(C)C`, the Potency is 6.62 µM (active).

Take `CCc1cc(C(C)=NOCc2ccc(C3CCCCC3)c(C(F)(F)F)c2)ccc1CN1CC(C(=O)O)C1`: the “viability” value is 83.6%. Consider `CC(C)(N)c1ccc(-c2nc3ccccc3nc2-c2ccccc2)cc1`, for which the Potency is 23.5 µM (active).

As for `Cc1cc(C(=O)NOCCO)c(Nc2ccc(I)cc2F)n(C)c1=O`, the “viability” value is 91.5%. With `C=CC(=O)Nc1cccc(Nc2nc(NC3CCC(N(C)C)CC3)nc3c2ncn3C(C)C)c1` (stereo not given), the Potency is 4.69 µM (active).

With `OCC(O)C(O)C(O)CO` (stereo not given), the “viability” value is 93.8%. `COc1cc(O)c2c(c1)C1OC1C[C@H](O)[C@H](O)C(=O)C=CC[C@H](C)OC2=O` (stereo not given in full): the Potency is 5.26 µM (active). Take `O=C1c2c(O)cccc2[C@@H]([C@@H]2O[C@H](CO)[C@@H](O)[C@H](O)[C@H]2O)c2cc(CO)cc(O)c21`: the “viability” value was 112%. Regarding `CC(=O)NCC(=O)N1[C@H]2CC[C@H]1c1cc(Nc3ncc(C(F)(F)F)c(NC4CCC4)n3)ccc12`, the Potency was 14.8 µM (active).

`CCCCCCCCc1ccc(CCC(N)(CO)CO)cc1`: the Potency is 23.5 µM (active). `CC(=O)O[C@H]1C[C@@H]2CC[C@H]3[C@H]4C[C@H]([N+]5(C)CCCCC5)[C@@H](OC(C)=O)[C@@]4(C)CC[C@@H]3[C@@]2(C)C[C@H]1N1CCCCC1`: the “viability” value was 110%. Same read-out and setting: under `COc1cc(OC)c(NC(=O)Nc2cc(C)on2)cc1Cl` stands 117%; under `O=C(O)C=Cc1ccc(Cn2ccnc2)cc1`, 106%. The same measure, in the same setting: for `CN[C@H](CC(C)C)C(=O)N[C@H]1C(=O)N[C@@H](CC(N)=O)C(=O)N[C@@H]2C(=O)N[C@H]3C(=O)N[C@H](C(=O)N[C@H](C(=O)O)c4cc(O)cc(O)c4-c4cc3ccc4O)[C@H](O)c3ccc(c(Cl)c3)Oc3cc2cc(c3O[C@@H]2O[C@H](CO)[C@@H](O)[C@H](O)[C@@H]2O[C@H]2C[C@](C)(N)[C@H](O)[C@H](C)O2)Oc2ccc(cc2Cl)[C@H]1O` the value was 120%. Same read-out and setting: for `Nc1nc(=O)n([C@H]2CSC(CO)O2)cc1F` (stereo not given in full) the value was 116%. Take `COc1cc(OC)c(C=CS(=O)(=O)Cc2ccc(OC)c(NCC(=O)O)c2)c(OC)c1`: the Potency is 0.418 µM (active).

As to `CC(C)C[C@@H](C=O)NC(=O)[C@H](CC(C)C)NC(=O)[C@H](CC(C)C)NC(=O)OCc1ccccc1` (Cbz-Leu-Leu-Leu-aldehyde), the Potency was 0.332 µM (active). On to `C[C@H]1COc2c(N3CCN(C)CC3)c(F)cc3c(=O)c(C(=O)O)cn1c23`, for which the “viability” value was 131%. Consider `CCC(C=C[C@@H]1OC(=O)C=C[C@H]1C)=C[C@H](C)CC=CC(C)=C[C@@H](C)C(=O)[C@@H](C)[C@H](O)[C@@H](C)CC(C)=CC(=O)O`, for which the Potency was 0.0277 µM (active). The same measure, in the same setting: for `Cc1cc(-c2nnc3n2CCCCC3)c(C)n1-c1ccccc1` the value was 0.0012 µM (active). As for `CC(C)(O)CC[C@@H](O)[C@](C)(O)[C@H]1CC[C@@]2(O)C3=CC(=O)[C@@H]4C[C@@H](O)[C@@H](O)C[C@]4(C)[C@@H]3CC[C@]12C`, the “viability” value is 114%.

As for `COc1cc(C(C)C)c(Oc2cnc(NC(CO)CO)nc2N)cc1I`, the “viability” value was 102%. Same read-out and setting: under `CC(=O)OC[C@@H]1O[C@@H](n2ccc(=O)[nH]c2=O)[C@H](OC(C)=O)[C@H]1OC(C)=O` stands 105%.

As to `Nc1ccn(C[C@@H](CO)OCP(=O)(O)O)c(=O)n1`, the “viability” value is 122% [at 23.2 µM].

Consider `O=C1NC(=O)C(=Cc2ccc3nccc(-c4ccncc4)c3c2)S1`, for which the Potency was 0.235 µM (active).

For the molecule `CC1(C)[C@H](O[C@H]2O[C@H](C(=O)O)[C@@H](O)[C@H](O)[C@H]2O[C@@H]2O[C@H](C(=O)O)[C@@H](O)[C@H](O)[C@H]2O)CC[C@@]2(C)[C@H]1CC[C@]1(C)[C@H]2C(=O)C=C2[C@H]3C[C@@](C)(C(=O)O)CC[C@]3(C)CC[C@]21C`, the “viability” value is 111%.

Take `C=Cc1c(C)c2cc3nc(cc4[nH]c(cc5nc(cc1[nH]2)C(C)=C5CCC(=O)O)c(CCC(=O)OC)c4C)[C@@]1(C)C3=CC=C(C(=O)OC)[C@H]1C(=O)OC`: the Potency is 2.35 µM (active). Still for that read-out and setting: under `COc1cccc2c1C(=O)c1c(O)c3c(c(O)c1C2=O)C[C@@](O)(C(C)=O)C[C@H]3O[C@H]1C[C@H](N)[C@H](O)[C@H](C)O1` stands 0.332 µM (active); under `CCc1ccc(C(=O)Nc2cc(CN3CCN(C)CC3)cc(C(F)(F)F)c2)cc1C#Cc1cnc2ccnn2c1`, 16.6 µM (active).
